Measured values taken from PubChem BioAssay (NCI).
Compounds without any hit were thinned out: in the full panel of roughly 79,000, 15% have a hit. No stated cut-off is given here; in the data, active means growth inhibition above about 70%; inactive means the rest.

Experiments:
[1] = NCI Yeast Anticancer Drug Screen. Data for the rad50 strain (AID 155);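 further: 0% = growth of vehicle-only cultures of the same strain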; settings: S. cerevisiae rad50 strain growth inhibition; at 50.0 µM; stronger effect = higher value
In short: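 Relative growth inhibition (compound vs vehicle) was measured in yeast with a defined repair-gene alteration.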

[2] = NCI Yeast Anticancer Drug Screen. Data for the mec2-1 strain (AID 157); settings: S. cerevisiae mec2-1 strain, at 50.0 µM, stronger effect = higher value
In short: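 Readout is yeast growth inhibition, normalised to vehicle-treated controls, in the mec2-1 strain exposed to compound.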

[3] = NCI Yeast Anticancer Drug Screen. Data for the sgs1 mgt1 strain (AID 161);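 further: 0% = growth of cultures given vehicle only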; settings: S. cerevisiae sgs1 mgt1 strain, at 50.0 µM, stronger effect = higher value
In short: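 Growth of a repair-deficient yeast mutant was monitored after compound treatment and expressed as inhibition relative to vehicle-treated cultures.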

[4] = NCI Yeast Anticancer Drug Screen. Data for the cln2 rad14 strain (AID 165);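 further: 0% = growth equal to vehicle treated cultures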; settings: S. cerevisiae cln2 rad14 strain, at 50.0 µM, stronger effect = higher value
In short: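 Relative to vehicle controls, growth inhibition of compound-treated cln2 rad14 yeast was recorded.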

[5] = NCI Yeast Anticancer Drug Screen. Data for the bub3 strain (AID 167); settings: S. cerevisiae bub3 mutant strain, at 50.0 µM, stronger effect = higher value
In short: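 Screening used yeast with an engineered genetic alteration affecting cell cycle control. Compound-exposed cultures were compared with vehicle cultures, and reduced growth was taken as inhibition.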

[6] = NCI Yeast Anticancer Drug Screen. Data for the mlh1 rad18 strain (AID 175); settings: S. cerevisiae mlh1 rad18 strain growth inhibition; at 50.0 µM; stronger effect = higher value
In short: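 Test agents were incubated with a yeast strain of defined genotype (DNA damage repair defect). Inhibition of growth was derived by comparison with vehicle-exposed cultures.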

Measured: growth inhibition

N#C/C(=C/NC(=S)N=Nc1c(O)[nH]c2ccccc12)C(N)=O
inactive: [1] -33.7% | [2] -51.7% | [3] -19.8% | [4] -6.6% | [5] -0.9% | [6] -18.9%

CC(=O)Oc1cc(C(C)C)ccc1C
inactive: [1] 26.7% | [2] -3.75% | [3] 18.1% | [4] -1.4% | [5] 0% | [6] 15.4%

CC1OC(OC2CCC3(C)C(CCC4C3CC(O)C3(C)C(C5=CC(=O)OC5)CCC43O)C2)CC(O)C1OC1CC(O)C(OC2CC(O)C(OC3OC(CO)C(O)C(O)C3O)C(C)O2)C(C)O1 (stereo unspecified)
inactive: [1] 16.4% | [2] -7.7% | [3] -0.4% | [4] 4.35% | [5] 10.6% | [6] 20.1%

O=C(c1ccccc1)c1ccccc1
inactive: [1] 23.9% | [2] 2.35% | [3] -13.2% | [4] -16.8% | [5] 14.3% | [6] 14.1%

CCSC(SCC)C(Nc1ccc([N+](=O)[O-])cc1[N+](=O)[O-])C(OC(C)=O)C(OC(C)=O)C(COC(C)=O)OC(C)=O (stereo unspecified)
inactive: [1] 30.9% | [2] 9.65% | [3] 10.2% | [4] 14.8% | [5] -2.9% | [6] 12.8%

COc1ccc(NC(=O)C2C(=O)N(c3ccc(OC)cc3)C(=O)/C2=N\NC(N)=O)cc1 (stereo unspecified)
inactive: [1] -8.9% | [2] -24.9% | [3] -48% | [4] 11.1% | [5] -9.6% | [6] -18.2%

Cc1cnc(Sc2ncccn2)c([N+](=O)[O-])c1
inactive: [1] -7.05% | [2] -15% | [3] -2.1% | [4] -28.4% | [5] -31.1% | [6] -17.9%

CC1=NOC(=O)/C1=C/c1ccc(C)cc1
inactive: [1] 33.6% | [2] 20.8% | [3] 23.4% | [4] 2.55% | [5] 13.7% | [6] 8.05%

NC(=O)c1[nH]cnc1N
inactive: [1] 12.6% | [2] 24.9% | [3] 10.4% | [4] 4% | [5] 23.9% | [6] -58.5%

CC1S/C(=N\N=C\c2ccc(Cl)cc2)N=C1c1c(O)c2ccccc2oc1=O (stereo unspecified)
inactive: [1] 13.2% | [2] 52% | [3] 57.4% | [4] -7.5% | [5] 7.65% | [6] 45.9%

O=c1oc(-c2ccc(Cl)cc2Cl)nc2cc(Cl)ccc12
inactive: [1] 22.9% | [2] -10.4% | [3] 43.2% | [4] 22.2% | [5] 19.6% | [6] 25.4%

Cc1cc(C)c2c(SCc3ccc(Cl)cc3Cl)nc(N)nc2n1
inactive: [1] 31.8% | [2] 12.3% | [3] 45.9% | [4] -27.9% | [5] 7.1% | [6] 44.8%

Sc1ccc2ccccc2c1
inactive: [1] 12.4% | [2] 9.15% | [3] -23.3% | [4] -38.4% | [5] -17.1% | [6] -30.4%

Cc1oc2ccccc2c(=O)c1Cn1cnc2ccc([N+](=O)[O-])cc21
inactive: [1] -0.45% | [2] 10.3% | [3] 21.5% | [4] 11.8% | [5] 5.85% | [6] 10.1%

CC(C)C(Nc1ncnc2nc[nH]c12)C(=O)O (stereo unspecified)
inactive: [1] -25.6% | [2] -15.2% | [3] -6.65% | [4] -35.2% | [5] -23.2% | [6] -16.9%

O=C(O)c1ccc([C@@H]2C(=O)N(O)[C@@H]3C=CC[C@@H]32)cc1
inactive: [1] -8.4% | [2] -12.8% | [3] -7.45% | [4] 19.7% | [5] -14.7% | [6] 8.25%

Clc1cccc2[nH]c(-c3ccncc3)nc12
inactive: [1] -18.1% | [2] -15.1% | [3] -15.4% | [4] -10.8% | [5] 2.95% | [6] -5.75%

Cc1cc2[nH]c(=O)n(C3OC(CO)C(O)C3O)c2cc1C (stereo unspecified)
inactive: [1] -15.2% | [2] 19.1% | [3] 2.4% | [4] -33.2% | [5] -7.6% | [6] -4.4%

CSCNC(=O)Nc1ccccc1
inactive: [1] 30.4% | [2] 33.9% | [3] 19.1% | [4] 0.25% | [5] 15% | [6] 8.9%

Cc1cc2nc3ccc(O)cc3[n+](C)c2cc1N
inactive: [1] 57.7% | [2] 28.6% | [3] 31.6% | [4] 31.1% | [5] 15.9% | [6] 26.3%

COC(=O)C1(C)CCCC2(C)C1CCC13OC(=O)C(C(C)C)(CC21)C3O (stereo unspecified)
inactive: [1] -3.6% | [2] -28.3% | [3] -10.8% | [4] -33.7% | [5] -1.45% | [6] -28.8%

CSCCC(NC(C)=O)C(=O)O (stereo unspecified)
inactive: [1] 6.1% | [2] 1.5% | [3] -14.4% | [4] -3.55% | [5] -4.85% | [6] -8.3%

Cc1ccc(C)c(NC(=O)CC/C(=N\NC(=O)c2c(O)ccc3ccccc23)C(C)C(=O)c2ccc(O)cc2)c1 (stereo unspecified)
inactive: [1] 10.2% | [2] 36.5% | [3] -5.55% | [4] 12.6% | [5] 16.1% | [6] 20.8%

O=C1/C(=N\O)C2CCC1C2 (stereo unspecified)
inactive: [1] -11.2% | [2] 0.75% | [3] 0.3% | [4] 2.5% | [5] -9.2% | [6] 0.85%

CC(C)CC(C)C
inactive: [1] 17.9% | [2] -2.6% | [3] 20.7% | [4] 5.75% | [5] 13.4% | [6] 25.1%

C1=CCOCOC1
inactive: [1] -2.35% | [2] -24.4% | [3] -2.35% | [4] -8% | [5] -8.95% | [6] -38.1%

C[N+](C)(CCCn1ccnc1[N+](=O)[O-])CCCn1ccnc1[N+](=O)[O-]
inactive: [1] -15.3% | [2] -6% | [3] 14.8% | [4] 3.55% | [5] -14.8% | [6] 4.8%

c1ccc2c3c(ccc2c1)CCC3
inactive: [1] -20.9% | [2] -42.9% | [3] -35% | [4] 10% | [5] -25.4% | [6] -12.4%

COc1ccc(CC(=O)c2c(O)c3c(c(CC=C(C)C)c2OC)OC(C)(C)C=C3)cc1
inactive: [1] 22.4% | [2] -26.3% | [3] -14.8% | [4] 4.15% | [5] -2.75% | [6] 14.2%

COc1cc2cc3c4cc(OC)c(OC)cc4cc[n+]3cc2cc1OC
inactive: [1] -4.5% | [2] -54.5% | [3] -2.8% | [4] -12.3% | [5] -15.8% | [6] -68%

CCCCNC[C@@H](O)[C@H](O)COS(C)(=O)=O
inactive: [1] 0.4% | [2] -11.7% | [3] -8.65% | [4] -24.1% | [5] -13.7% | [6] -7.05%

CCOC(=O)c1c(N)sc2c1C(C(=O)OCC)CCC2 (stereo unspecified)
inactive: [1] -28.3% | [2] -10.7% | [3] 3.95% | [4] -24.1% | [5] 19.4% | [6] -11.7%

Cc1noc(C)c1CCCOC1COc2ccccc2OCCOCCOc2ccccc2OC1
inactive: [1] -4.7% | [2] -7.15% | [3] -5.8% | [4] -21.1% | [5] -9.15% | [6] -5.25%

CC(NC(=O)C(N)CC(=O)O)NC(=O)N(C)C(C)(C)C (stereo unspecified)
inactive: [1] -8.5% | [2] 1.75% | [3] 2.1% | [4] 2.65% | [5] 25.4% | [6] -44.2%

O=C1CC2CC1C1CC(Br)C(Br)C21 (stereo unspecified)
inactive: [1] -2.9% | [2] -17.3% | [3] -8.8% | [4] -4.85% | [5] -15.7% | [6] -1.1%

NC(Cc1cnc[nH]1)C(=O)NCC(=O)O (stereo unspecified)
inactive: [1] -11.4% | [2] -6.2% | [3] -11.8% | [4] -10.2% | [5] 4.3% | [6] -8.95%

C[N+]1(C)CCC(O)CC1
inactive: [1] -5.5% | [2] 7.2% | [3] -3.1% | [4] -13.4% | [5] 14.9% | [6] 1%

COc1cc(NC(=O)CC(C)=O)cc(OC)c1
inactive: [1] -4% | [2] -5% | [3] -10% | [4] 3.2% | [5] -18.4% | [6] -2.5%

CC(=O)C1C(=O)C(=O)N(c2ccc(Br)cc2)C1=O (stereo unspecified)
inactive: [1] -33.5% | [2] -12.6% | [3] -14.3% | [4] -9.8% | [5] -24.4% | [6] -38%

Cc1cc([N+](=O)[O-])ccc1NC(=O)c1c(Cl)c(Cl)c(C(=O)Nc2ccc([N+](=O)[O-])cc2C)c(Cl)c1Cl
inactive: [1] 38.5% | [2] 28.1% | [3] 34.9% | [4] -34% | [5] 7.9% | [6] 45.1%

C/C=C(\C)C(=O)OC1CC(C)(O)C(=O)C(OC(=O)/C(C)=C/C)C2(C)CCC(O)(C(C)C)C12 (stereo unspecified)
inactive: [1] -27.2% | [2] -30.1% | [3] -34.7% | [4] -16.8% | [5] -15% | [6] -24.8%
